The values below come from PubChem BioAssay (Tox21).

Structures are written as SMILES. Where “and” joins values, the source holds several entries; their conditions need not be identical. Identical values can stand only once. Results filed as inconclusive are left out. Entries that show only a call come without a potency. Unmarked numbers belong to inactive results. Calls of active or inactive are those of the source. Calls come from the whole dose curve; as a rule, active = well fitted cell-killing curve with a large enough effect in the repeat runs; inconclusive = weak or mixed curves; inactive = flat fitted curve, though single readings scatter.
Potency is the fitted concentration of half-maximal effect.

A short description of this assay: qHTS assay to identify small molecule antagonists of the estrogen related receptor (ERR) signaling pathway from Tox21 library - cell viability counter screen (AID 1224834). Note: nearly all actives have a fitted effect of over 30% in size. To be noted: ERR reporter cells viability, CellTiter-Fluor, 17.5 h; series mostly up to 92.4 µM. The text has this:
National Center for Advancing Translational Sciences [NCATS]
NIH Chemical Genomics Center [NCGC]
U.S. Environmental Protection Agency [EPA]
National Institutes of Environmental Health Sciences [NIEHS]
National Toxicology Program [NTP]
U.S. Food and Drug Administration [FDA]
Estrogen related receptors (ERRs), the first orphan nuclear receptors discovered, play an important role in the control of cellular energy metabolism. ERRs are required for high-energy production in response to the environmental challenges. ERR-alpha was also identified as an adverse marker for breast cancer progression; ERR-alpha-positive tumors have a poor prognosis. To screen and to identify environmental compounds that perturb the ERR signaling pathways could provide valuable information for potential therapeutic or preventive measures in the treatment of metabolic disease. To differentiate true ERR antagonists or agonist from cytotoxic substances, the assay is multiplexed with cell viability assay.
Tox21 Assay Protocol Summary:
The ERR cells were dispensed at 2,000 cells/5 ul/well in 1536-well white plates using a Multidrop dispenser. After the assay plates were incubated at a 37 C/5% CO2 incubator for 6 hours, 23 nL of compounds dissolved in DMSO, positive and negative controls or DMSO only was transferred to the assay plate by a pin tool. The plates were incubated at 37 C for 17.5 hours. 1 ul/well of CellTiter-Fluor reagent was added into the assay plates using a Flying Reagent Dispenser. After 30-minute incubation at 37 C/5% CO2, the fluorescence intensity in the plates was measured using a ViewLux plate reader.
With `Clc1nc2ccccc2s1`, the Potency entry was “inactive”.

For `CSc1ccc2c(c1)N(CCC1CCCCN1C)c1ccccc1S2` (stereo not given), the Potency is 43.1 µM (active) and 33.5 µM (active).

Consider `Brc1ccccn1`, for which the Potency entry was “inactive”.

Turning to `CCCCCCCCCC(=O)N(C)C`, the Potency entry was “inactive”.

In the case of `CO[Si](CCCNCCNCCN)(OC)OC`, the Potency entry was “inactive”.

As for `Clc1ccc(C(c2ccccc2Cl)C(Cl)Cl)cc1` (stereo not given), the Potency entry was “inactive”.

Take `CCCCCCS`: the Potency entry was “inactive”.

Take `CSc1c(Cl)c(Cl)c(Cl)c(Cl)c1Cl`: the Potency result is “inactive”.

With `COC(=O)C1=C(C)NC(C)=C(C(=O)OCCCN2CCC(c3ccccc3)(c3ccccc3)CC2)C1c1cccc([N+](=O)[O-])c1` (stereo not given), the Potency is 21.1 µM (active).

With `c1cc2c3c(c1)ccc1cccc(c13)C2`, the Potency result is “inactive”.

Consider `COc1ccc(-n2nc(CCC(=O)N(C)O)cc2-c2ccc(Cl)cc2)cc1`, for which the Potency was 26.6 µM (active).

As to `COC(=O)NCCC[Si](OC)(OC)OC`, the Potency result was “inactive”.

Consider `CC1=C(/C=C/C(C)=C/C=C/C(C)=C/C(=O)Nc2ccc(O)cc2)C(C)(C)CCC1`, for which the Potency was 28 µM (active) and 23.7 µM (active).

For the compound `CC(C)c1ccc(O)c(C(C)C)c1`, the Potency result was “inactive”.

Turning to `CCNc1nc(NC(C)CC)nc(OC)n1` (stereo not given), the Potency entry is “inactive”.

In the case of `C[C@H]1O[C@@H](O[C@H]2[C@@H](O)C[C@H](O[C@H]3[C@@H](O)C[C@H](O[C@H]4CC[C@@]5(C)[C@H](CC[C@@H]6[C@@H]5C[C@@H](O)[C@]5(C)[C@@H](C7=CC(=O)OC7)CC[C@]65O)C4)O[C@@H]3C)O[C@@H]2C)C[C@H](O)[C@@H]1O`, the Potency is 86.4 nM (active) and 95.8 nM (active).

Regarding `O=S(=O)(O)CCCN1CCOCC1`, the Potency entry is “inactive”.

Regarding `C[Si](C)(C)Cl`, the Potency entry was “inactive”.

Turning to `Cc1cc(Nc2ccc(O)cc2)ccc1N`, the Potency is 30.5 µM (active).

Consider `C=C[C@](C)(O)CC[C@@H]1[C@@]2(C)CCCC(C)(C)[C@@H]2CC[C@@]1(C)O`, for which the Potency was 61.1 µM (active).

On to `Cc1cn[nH]c1`, for which the Potency entry was “inactive”.

For the compound `C/C=C/C(=O)C1=C(C)CCCC1(C)C`, the Potency result is “inactive”.

With `CC[N+](CC)(CC)Cc1ccccc1`, the Potency entry is “inactive”.

Turning to `CCc1cccc(C)c1`, the Potency entry was “inactive”.

In the case of `NC(=O)c1ccccc1N`, the Potency entry is “inactive”.

In the case of `CCN1CCN(c2cc(-c3ccc(F)cc3)c3c(n2)CCCCCC3)CC1`, the viability change, negative = cytotoxic is 0.165% [at 19 µM].

With `COc1cccc(OC)c1O`, the Potency result was “inactive”.

In the case of `CC(C)OC(=O)c1cc(C(=O)OC(C)C)cc([N+](=O)[O-])c1`, the Potency entry is “inactive”.

Regarding `COc1cccc(O)c1`, the Potency entry is “inactive”.

As to `CCOB(OCC)OCC`, the Potency entry is “inactive”.

Regarding `Cn1cnc2ncnc(N)c21`, the Potency entry was “inactive”.

Take `CC(C)=C1CC[C@@H](C)CC1=O`: the Potency entry was “inactive”.

For `CC(C)=CCCC(C)O` (stereo not given), the Potency entry was “inactive”.

`CCC1(c2cnc[nH]2)Cc2ccccc2C1`: the Potency entry was “inactive”.

As to `Cc1c(-c2ccc(O)cc2)n(Cc2ccc(OCCN3CCCCCC3)cc2)c2ccc(O)cc12`, the Potency was 29.8 µM (active).

On to `CCCCOc1ccc(C(=O)CCN2CCCCC2)cc1`, for which the Potency result is “inactive”.

For `CCCCCCOc1cc(C)c(O)c(C)c1C`, the Potency is 61.9 µM (active).

With `CCc1cccc(CC)c1N(COC)C(=O)CS(=O)(=O)O`, the Potency result was “inactive”.

As to `Cc1cncc(C)c1`, the Potency entry was “inactive”.

For `OCCCCl`, the Potency result is “inactive”.
